Source: PubChem BioAssay AID1053118 (Broad Institute, 2014)
Measured potencies and affinities stand elsewhere. Activity calls are given as the source filed them.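 How the source made its calls: active means fitted half-maximal concentration for ATP signal loss at most twice the top valid dose; inconclusive means flat curve between -70 and -30%, or an invalid fit; inactive means flat within ±30%, wrong direction, or potency past limit.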

experiment: viability loss in HepG2 hepatoma cells – cell-based, cherry-picks, set 5, cytotoxicity control, dose response (AID 1053118); conditions: ATP luminescence, 72 h; series mostly up to 26 µM; activity change, negative = cytotoxicity: at the top concentration;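 further: 0% = neutral control wells and -100% = mitoxantrone positive control wells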

| SMILES | activity change, negative = cytotoxicity |
| --- | --- |
| CN(C)C(=O)c1ccc(-c2ccc3c(c2)[C@@H]2[C@@H](CCN2C(=O)c2ccc(F)cc2)[C@H](CO)N3C)cc1 | -13.8% (inactive) |
| COc1cccc(CN2CCN(C(=O)c3ccc(-c4ccccc4)cc3)CC2)c1OC | 1.6% (inactive) |
| Cc1ccc(CS(=O)Cc2ccc(C(=O)NC3CCCC(C)C3C)o2)cc1 (stereo not given) | -8.58% (inactive) |
| C[C@@H]1CN([C@H](C)CO)C(=O)c2cc(-c3ccccc3)cnc2O[C@@H]1CN(C)C(=O)c1cccc(F)c1 | -6.46% (inactive) |
| CC(C)Cc1nnc(NC(=O)CSc2nc(N)cc(=O)[nH]2)s1 | -7.72% (inactive) |
| O=S(=O)(c1cccc(F)c1)N1CC[C@H]2[C@H](CO)Nc3ccc(-c4cccc(F)c4)cc3[C@H]21 | -7.37% (inactive) |
| COCC(C)n1c(SCc2nc(N)nc(Nc3ccccc3C)n2)nc2ccccc2c1=O (stereo not given) | 14.1% (inactive) |
| CCc1nc2c(OCCc3cccc(OC)c3)cccn2c1N(C)C(=O)c1ccc(C)cc1 | -1.29% (inactive) |
| COC(=O)C[C@@H]1CC[C@@H]2[C@H](COc3ccc(NC(=O)Cc4cccs4)cc3C(=O)N2C)O1 | -25.5% [at 23.5 µM] (inactive) |
| CN(C)c1ccc(-c2ccnc3c2CC(C)(C(=O)NCC2CC2)O3)cc1 (stereo not given) | -10.6% (inactive) |
| COC(=O)C[C@H]1CC[C@H]2[C@@H](COc3ccc(NC(=O)Cc4cccs4)cc3C(=O)N2C)O1 | 7.86% (inactive) |
| Nc1nc(-c2cc3c(cc2Cl)OCCO3)cs1 | -13.3% (inactive) |
| NC(=O)C1=C[C@H](c2coc3ccccc3c2=O)C[C@H](OCCCCO)O1 | -5.67% (inactive) |
| O=C(CCC(=O)c1cccs1)NCc1cccnc1 | 6.99% (inactive) |
| COc1ccc(CN(C2CCCC2)S(=O)(=O)c2ccc(-n3cnnn3)cc2)cc1OC | 0.181% (inactive) |
| Cc1ccc(S(=O)(=O)N2CC[C@@H]3[C@H]2c2cc(-c4cccc(C(=O)N(C)C)c4)ccc2N[C@@H]3CO)cc1 | -14.5% [at 23.5 µM] (inactive) |
| C[C@@H]1CN([C@@H](C)CO)C(=O)c2cc(-c3ccccc3)cnc2O[C@@H]1CN(C)Cc1ccccc1 | -12.5% (inactive) |
| c1ccc2[nH]c(SCc3cn4cccnc4n3)nc2c1 | 35.2% (inactive) |

| SMILES | activity change, negative = cytotoxicity |
| --- | --- |
| C[C@H](CO)N1C[C@H](C)[C@H](CN(C)C(=O)c2cccc(F)c2)Oc2ncc(-c3ccccc3)cc2C1=O | -4.86% (inactive) |
| O=C(Nc1ccccc1F)N1C[C@@H]2[C@H](c3ccccc31)[C@H](CO)N2C(=O)C1CCOCC1 | -14.4% [at 23.5 µM] (inactive) |
| C[C@H]1CN([C@@H](C)CO)C(=O)c2cc(-c3ccccc3)cnc2O[C@@H]1CN(C)Cc1ccccc1 | -15.4% (inactive) |
| CN1CCN(C(=O)c2cccc(-c3cnc4cnc(-c5ccccc5Oc5ccccc5)cn34)c2)CC1 | 15% [at 8 µM] (inactive) |
| N#C[C@@H]1[C@H](c2ccccc2C2=CCCCC2)[C@@H](CO)N1S(=O)(=O)c1ccccc1 | -17.5% (inactive) |
| COC(=O)C[C@H]1CC[C@@H]2[C@H](COc3ccc(NC(=O)Cc4cccs4)cc3C(=O)N2C)O1 | 8.89% [at 23.5 µM] (inactive) |
| CCC(C)(C)NC(=O)C(OC(=O)c1ccco1)c1ccccc1OC (stereo not given) | -12.4% (inactive) |
| Cc1oc2ccc(O)cc2c1C(=O)c1ccc(Br)cc1 | -3.97% (inactive) |
| S=C(NCC1CCCO1)Nc1ccc(Cl)cc1Cl (stereo not given) | 3.84% (inactive) |
| COC(=O)C[C@H]1CC[C@H]2[C@H](COc3ccc(NC(=O)Cc4cccs4)cc3C(=O)N2C)O1 | -12.2% (inactive) |
| C[C@H]1CN([C@@H](C)CO)C(=O)c2cc(-c3ccccc3)cnc2O[C@H]1CN(C)Cc1ccccc1 | -17.2% (inactive) |
| COc1ncccc1C(=O)NC1CCCc2c1cnn2-c1ccc(C)c(C)c1 (stereo not given) | 11.9% (inactive) |
| COc1ccccc1CC(=O)OC(C)C(=O)Nc1ccc(S(=O)(=O)N2CCCCC2)cc1 (stereo not given) | -7.23% (inactive) |
| C[C@H](O)C#Cc1ccc2c(c1)O[C@H](CN(C)C)[C@H](C)CN([C@@H](C)CO)S2(=O)=O | -0.213% (inactive) |
| CO[C@H]1CN(C)C(=O)c2cc(NC(=O)Nc3cc(Cl)cc(Cl)c3)ccc2OC[C@@H](C)NC[C@@H]1C | -10.7% (inactive) |
| C[C@@H]1CN([C@H](C)CO)C(=O)c2cc(-c3ccccc3)cnc2O[C@H]1CN(C)C(=O)c1cccc(F)c1 | -7.44% (inactive) |
| COCC(=O)Nc1ccc2c(c1)C(=O)N(C)[C@@H]1CC[C@@H](CC(=O)NCc3ccccc3Cl)O[C@@H]1CO2 | 7.54% [at 23.5 µM] (inactive) |
